Source: the supplement of paper PMC13380429

Tested on: Vero E6 infected with SARS-CoV-2
Assay: inhibition of SARS-CoV-2 cytopathic effect; higher = more antiviral protection, active = above 15
Details: 48 h

Measured: inhibition of SARS-CoV-2 cytopathic effect

CN[C@@H](C)CC1CCCCC1 [propylhexedrine]
inactive: 1 nM -0.64% | 8.33 nM -5.27% | 100 nM -5.29% | 833.33 nM -6.1% | 10000 nM -8.06%

CCc1cn([C@H]2C[C@H](O)[C@@H](CO)O2)c(=O)[nH]c1=O [edoxudine]
inactive: 1 nM 2.72% | 8.33 nM 2.12% | 100 nM 0.77% | 833.33 nM 1.82% | 10000 nM -0.51%

COc1ccc2[nH]cc(C3=CCNCC3)c2c1
inactive: 1 nM 1.62% | 8.33 nM -0.77% | 100 nM 0.86% | 833.33 nM -2.22% | 10000 nM -3.05%

COc1ccc2c3c1O[C@H]1C[C@@H](O)C=C[C@@]31CCN(C)C2 [galantamine]
inactive: 1 nM 0.63% | 8.33 nM 3.15% | 100 nM 2.16% | 833.33 nM 2.11% | 10000 nM 0.3%

Cc1cccc(C)c1OCC(C)N (stereo not given) [mexiletine]
inactive: 1 nM 4.03% | 8.33 nM 3.45% | 100 nM 2.85% | 833.33 nM 7.08% | 10000 nM 5.03%

CCCN(CCC)C(=O)Cc1c(-c2ccc(Cl)cc2)nc2ccc(Cl)cn12 [alpidem]
inactive: 1 nM -5.3% | 8.33 nM -6.64% | 100 nM -7.76% | 833.33 nM -6.87% | 10000 nM -3.74%

Cc1ncc(Cl)cc1NCc1ccc(C(=O)N[C@@H](CC2CCCC2)C(=O)NC2CC2)s1
inactive: 1 nM 2.43% | 8.33 nM 0.35% | 100 nM -0.53% | 833.33 nM -0.57% | 10000 nM -2.59%

C=C1CC[C@@]2(O)[C@H]3Cc4ccc(O)c5c4[C@@]2(CCN3CC2CC2)[C@H]1O5 [nalmefene]
inactive: 1 nM 1.67% | 8.33 nM 1.64% | 100 nM 2.15% | 833.33 nM -1.46% | 10000 nM -3.45%

Cc1cccc(C)c1NC1=NCCCS1 [xylazine]
inactive: 1 nM 1.43% | 8.33 nM 1.2% | 100 nM 1.06% | 833.33 nM -1.24% | 10000 nM -0.19%

NC[C@@H]1O[C@H](O[C@@H]2[C@@H](CO)OC(O[C@@H]3[C@@H](O)[C@H](N)C[C@H](N)[C@H]3OC3O[C@H](CN)[C@@H](O)[C@H](O)[C@H]3N)[C@@H]2O)[C@H](N)[C@@H](O)[C@@H]1O (stereo not given in full)
inactive: 1 nM -1.31% | 8.33 nM -1.2% | 100 nM 0.22% | 833.33 nM 1.17% | 10000 nM -0.07%

COC(=O)/C=C/C(=O)N[C@@H]1CC[C@@]2(O)[C@H]3Cc4ccc(O)c5c4[C@@]2(CCN3CC2CC2)[C@H]1O5 [beta-funaltrexamine]
inactive: 1 nM -1.34% | 8.33 nM 1.21% | 100 nM -0.8% | 833.33 nM 1.68% | 10000 nM 6.01%

Cc1nccc2[nH]c(=O)ccc12 [medorinone]
inactive: 1 nM -1.14% | 8.33 nM -4.65% | 100 nM 1.27% | 833.33 nM -0.3% | 10000 nM -3.87%

O=C(O)Cn1c2c(c3cc(F)ccc31)CN(C(=O)c1cccc3ccccc13)CC2 [setipiprant]
inactive: 1 nM -1.54% | 8.33 nM -1.86% | 100 nM -0.37% | 833.33 nM -0.82% | 10000 nM -0.76%

COc1ccc(NS(=O)(=O)c2ccc(N)cc2)nn1 [sulfamethoxypyridazine]
inactive: 1 nM 3.44% | 8.33 nM 2.28% | 100 nM 2.29% | 833.33 nM 3.71% | 10000 nM 2.16%

Cl/C=C\C[N+]12CN3CN(CN(C3)C1)C2 [1-((Z)-3-chloroallyl)-1,3,5,7-tetraazaadamantan-1-ium]
inactive: 1 nM 0% | 8.33 nM 0.47% | 100 nM -0.23% | 833.33 nM 2.67% | 10000 nM 5.36%

CC(C)(C)NS(=O)(=O)c1cncc(-c2cc(F)c3nc(N)nn3c2)c1
inactive: 1 nM 3.23% | 8.33 nM 2.61% | 100 nM -1.19% | 833.33 nM 0.27% | 10000 nM 0.39%

COc1ccc(S(=O)(=O)Nc2cccnc2Nc2ccc(O)cc2)cc1
inactive: 1 nM 1.18% | 8.33 nM 4.25% | 100 nM 1.28% | 833.33 nM 0.22% | 10000 nM 1.62%

Nc1n[nH]c2nc3ccccc3nc12 [CDK1-5-inhibitor]
inactive: 1 nM 0.56% | 8.33 nM 0.41% | 100 nM 0.84% | 833.33 nM 0.94% | 10000 nM -3.33%

O=C(O)/C=C/c1ccc(-c2ccc(O)c(C34CC5CC(CC(C5)C3)C4)c2)cc1 [adarotene]
inactive: 1 nM -0.41% | 8.33 nM -0.4% | 100 nM 0.7% | 833.33 nM -4.11% | 10000 nM -6.23%

CCOC(=O)[C@H](CCc1ccccc1)N[C@@H](C)C(=O)N1CCC[C@H]1C(=O)O [enalapril]
inactive: 1 nM -1.51% | 8.33 nM -1.35% | 100 nM -0.07% | 833.33 nM 2.42% | 10000 nM 0.52%

c1ccc(Oc2nc(NC3CCCCC3)c3[nH]cnc3n2)cc1
inactive: 1 nM 0.79% | 8.33 nM -0.47% | 100 nM -1.37% | 833.33 nM -1.49% | 10000 nM -6.42%

Cc1nc2ccccc2n1Cc1ccc(Cl)cc1 [chlormidazole]
inactive: 1 nM -3.42% | 8.33 nM -1.1% | 100 nM -6.27% | 833.33 nM -3.55% | 10000 nM -4.49%

O=C(O)c1cnn(-c2nc3cc(OC(F)(F)F)c(Cl)cc3[nH]2)c1
inactive: 1 nM 0.36% | 8.33 nM 1.44% | 100 nM 1.23% | 833.33 nM 1.43% | 10000 nM -0.28%

N#Cc1cnc2cnc(NCc3cccnc3)cc2c1Nc1ccc(F)c(Cl)c1
inactive: 1 nM 0.87% | 8.33 nM 1.05% | 100 nM 2.35% | 833.33 nM -1.3% | 10000 nM -8.45%

CCCC1(CCC)CCC2(CCN(CCCN(CC)CC)C2)CC1 [atiprimod]
inactive: 1 nM -0.73% | 8.33 nM 0.69% | 100 nM 0.76% | 833.33 nM -4.7% | 10000 nM -26.6%

C#CC1(OCC(O)CN2CCN(c3cccc(C(F)(F)F)c3)CC2)CCCCC1 (stereo not given) [terciprazine]
inactive: 1 nM 0.45% | 8.33 nM -1.84% | 100 nM -0.67% | 833.33 nM 3.5% | 10000 nM -3.3%

COc1ncc(-c2ccc3nccc(-c4ccnnc4)c3c2)cc1NS(=O)(=O)c1ccc(F)cc1F
inactive: 1 nM -1.37% | 8.33 nM -0.94% | 100 nM -8.41% | 833.33 nM -8.47% | 10000 nM 3.03%

CN(C)CCCN1c2ccccc2CCc2ccccc21 [imipramine]
inactive: 1 nM -4.38% | 8.33 nM 1.76% | 100 nM -1.33% | 833.33 nM -2.74% | 10000 nM -4.2%

COC(=O)[C@H](Cc1cccc(C(=N)N)c1)[C@@H](C)NC(=O)c1ccc(-c2cc[n+]([O-])cc2)cc1 [otamixaban]
inactive: 1 nM -2.31% | 8.33 nM -2.54% | 100 nM -1.48% | 833.33 nM -0.51% | 10000 nM -3.22%

Cc1ccc(C)c(OCCCC(C)(C)C(=O)O)c1 [gemfibrozil]
inactive: 1 nM 0.62% | 8.33 nM -0.19% | 100 nM -0.2% | 833.33 nM 0.31% | 10000 nM -0.46%

CCS(=O)(=O)N(C)[C@H]1c2cc(C#N)ccc2OC(C)(C)[C@@H]1O [chromanol-293B-(-)-[3R,4S]]
inactive: 1 nM 0.15% | 8.33 nM -2.19% | 100 nM 0.8% | 833.33 nM 1.12% | 10000 nM -1.64%

C[C@H]1O[C@@H](n2cc(F)c(=O)[nH]c2=O)[C@H](O)[C@@H]1O [doxifluridine]
inactive: 1 nM -2.13% | 8.33 nM -1.63% | 100 nM 1.63% | 833.33 nM -0.27% | 10000 nM -0.71%

O=C(c1cc(S(=O)(=O)Nc2ccccc2F)c(F)cc1Cl)N1CCN2CCC[C@@H]2C1
inactive: 1 nM 1.66% | 8.33 nM 2.06% | 100 nM 1.64% | 833.33 nM 8.06% | 10000 nM -1.59%

COC(=O)Nc1nc2cc(SC(C)C)ccc2[nH]1 [methiazole]
inactive: 1 nM 0.45% | 8.33 nM 0.55% | 100 nM 2.08% | 833.33 nM 2.73% | 10000 nM -1.24%

O=C(Nc1ccc([N+](=O)[O-])cc1O)Nc1ccccc1Br
inactive: 1 nM 0.2% | 8.33 nM -0.25% | 100 nM -0.6% | 833.33 nM 0.15% | 10000 nM -2.06%

O=C(c1cccc(Cl)c1F)N1CCN(Cc2cccc(Nc3nccs3)n2)CC1
inactive: 1 nM -0.75% | 8.33 nM -9.29% | 100 nM 0.91% | 833.33 nM -4.51% | 10000 nM -1.08%

CCCCCCCCCCCCC[N+](C)(C)Cc1ccccc1 [benzalkonium]
inactive: 1 nM -0.66% | 8.33 nM 0.17% | 100 nM -0.42% | 833.33 nM 1.78% | 10000 nM -8.08%

C[C@H](C[C@H](N)C(=O)O)C(=O)O
inactive: 1 nM -1.19% | 8.33 nM -0.93% | 100 nM -1.73% | 833.33 nM -0.6% | 10000 nM -0.35%

CC(C)(C)NC[C@H](O)COc1cccc2c1CCCC2=O [levobunolol]
inactive: 1 nM -6.66% | 8.33 nM -1.55% | 100 nM -0.235% | 833.33 nM 2.58% | 10000 nM 2.67%

COC[C@H]1OC(=O)c2coc3c2[C@@]1(C)C1=C(C3=O)[C@@H]2CCC(=O)[C@@]2(C)C[C@H]1OC(C)=O [wortmannin]
inactive: 1 nM -3.55% | 8.33 nM -1.71% | 100 nM -2.28% | 833.33 nM -4.43% | 10000 nM -2.83%
